CYP2C9 inh: blockers of cytochrome P450 2C9 activity – biochemical, luminescence, ADME assay, primary screen; P11712; CYP2C9 Supersomes, luciferin-H conversion; inhibition, % at 5 µM; hit rate 20% among 96,000; AID 777, 2007;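 active = blocking of liver enzyme CYP2C9 beyond about 50% at 5 µM, limit read from the data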
DAT uptake mod: changed hDAT dopamine uptake under cocaine IC80, either direction, primary screen, cocaine antagonist project, cell-based, LLC-PK1 hDAT, [14C]-dopamine uptake, MLSMR | LLC-PK1 hDAT cells, [14C]-dopamine uptake with cocaine IC80; actives deviate in either direction | B-score at 10 µM | hit rate 1.3% among 110,000 | AID 449768, 2010;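 active = Z score or B-score, a plate-position-corrected score, falls beyond the plate's 99.7% confidence bounds, in either direction; inactive = both scores lie inside the 99.7% bounds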
Target sequence (Q01959 whole entry, looked up): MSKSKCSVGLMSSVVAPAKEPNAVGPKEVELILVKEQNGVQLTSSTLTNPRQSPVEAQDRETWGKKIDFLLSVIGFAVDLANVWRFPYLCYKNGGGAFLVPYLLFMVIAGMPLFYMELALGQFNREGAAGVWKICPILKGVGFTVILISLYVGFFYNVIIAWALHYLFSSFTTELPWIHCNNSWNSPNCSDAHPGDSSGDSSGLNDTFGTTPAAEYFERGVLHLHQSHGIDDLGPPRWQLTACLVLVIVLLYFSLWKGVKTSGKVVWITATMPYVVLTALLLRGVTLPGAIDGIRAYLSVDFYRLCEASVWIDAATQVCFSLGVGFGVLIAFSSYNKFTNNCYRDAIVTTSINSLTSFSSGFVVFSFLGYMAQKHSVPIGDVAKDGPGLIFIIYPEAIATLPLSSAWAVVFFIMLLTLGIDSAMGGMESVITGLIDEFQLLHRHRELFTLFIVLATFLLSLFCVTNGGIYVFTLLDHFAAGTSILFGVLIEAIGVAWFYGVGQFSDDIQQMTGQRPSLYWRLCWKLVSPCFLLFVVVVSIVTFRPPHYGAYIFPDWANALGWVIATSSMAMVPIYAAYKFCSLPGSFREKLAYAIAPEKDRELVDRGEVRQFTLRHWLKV
CYP2C19 act: human CYP2C19 activators, primary screen, biochemical, luminescence; 96,000 tested, under 10 active; Cytochrome P450 2C19 (Homo sapiens), P33261; activation factor at 5 µM; AID 1025, 2008; recombinant CYP2C19, luciferin-H EGE luminescence; active compounds read high; 0 = fully inhibited enzyme, 1 = untreated enzyme;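 active = activation factor of at least 2 at 5 µM in the primary screen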
CYP2C9 activ: human CYP2C9 activators, primary screen, biochemical, luminescence; Cytochrome P450 2C9 (Homo sapiens), P11712; recombinant CYP2C9, luciferin-H conversion; active compounds read high; factor 1 = untreated enzyme, 0 = blocked; AID 1024, 2008; activation factor at 5 µM; hit rate 1.4% among 96,000;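 active = activation factor of 2 or more for CYP2C9 at a 5 µM dose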
D1 mod: D1 CRE-luciferase signal change, two-sided – cell-based, HEK293 D1, dopamine EC30, D1 allosteric modulator project, primary screen; D(1A) dopamine receptor (Homo sapiens), P21728; dopamine EC30 potentiation; actives deviate in either direction; B-score at 10 µM; hit rate 5.9% among 58,000; AID 641, 2007;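 active = luminescence count or its row- and column-corrected plate score outside the 99.7% band of the plate's sample wells, on either side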
CYP2C19 inhib: blockers of cytochrome P450 2C19 activity – biochemical, luminescence, ADME assay, primary screen. hit rate 21% among 96,000. CYP2C19 Supersomes, luciferin-H EGE luminescence, 30 min. AID 778, 2007. inhibition, % at 5 µM. P33261;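 active = CYP2C19 inhibition above a set limit at 5 µM in the primary screen, cut at about 50% in these data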
Hits are given with their value; n = inactive; x = not tested or not shown. Only some compounds are listed: those with a hit (about 28% of all), similar ones and a draw of the others.

SMILES	CYP2C9 inh	DAT uptake mod	CYP2C19 act	CYP2C9 activ	D1 mod	CYP2C19 inhib
O=C(CN1CC(=O)Oc2ccccc21)NCc1ccco1	n	n	n	n	x	n
O=C1c2ccccc2C(=O)N1CCCC(=O)N1CCc2ccccc21	n	x	n	n	n	n
Cc1ccc(NC(=O)CCn2cccc2)cc1Cl	n	n	n	n	n	86
CC1CCN(CCCn2c(=S)[nH]c3ccc(N4CCOCC4)cc3c2=O)CC1	n	n	n	n	n	n
COc1cccc(C(C(=O)NC2CCCCC2)N(CC2CCCO2)C(=O)CNC(=O)c2ccco2)c1 (configuration not stated)	x	n	x	x	x	x
CCn1cc(Br)c(C(=O)Nc2ccc(F)c(Cl)c2)n1	75	n	n	n	n	92
Cc1[nH]c2ccc(CNS(=O)(=O)c3ccc(S(=O)(=O)N4CCOCC4)cc3)cc2c1C	70.7	n	n	n	x	64.3
Cc1nc(-c2ccccc2)sc1C1(C)CC(c2ccc(C#N)cc2)=NO1 (configuration not stated)	x	n	x	x	x	x
Cc1nn(C(C)C(=O)NCc2ccccc2Cl)c(=O)c2c1sc1ccccc12 (configuration not stated)	97.1	n	n	n	x	87.5
Cc1cc(N2C(=O)CCC2=O)ccc1NC(=O)c1cccs1	n	n	n	n	x	n
COc1ccc(N2C(=O)C(Cl)=C(N(CCO)Cc3ccccc3)C2=O)cc1	98	n	n	n	n	97
NC1=NC2(CCN(Cc3ccccc3)CC2)n2c(nc3ccccc32)N1	57.2	n	n	n	x	n
CN(C)c1ccc(NC(=O)CN2CCN(S(=O)(=O)c3cc(Cl)ccc3Cl)CC2)cc1	n	n	n	n	n	n
O=C(CN1C(=O)NC2(CCc3ccccc32)C1=O)c1ccc2c(c1)OCCO2 (configuration not stated)	96	n	n	n	x	58
OC1CC(c2ccco2)NC2(CCCCC2)C1 (configuration not stated)	n	n	n	n	n	n
O=S(=O)(Nc1nc(-c2sccc2Cl)cs1)c1cc(Cl)ccc1Cl	99	n	n	n	x	90
CCC(NC(=O)Nn1cnnc1)(C(F)(F)F)C(F)(F)F	x	n	x	x	x	x
CCc1ccc(NC(=O)c2cc(-c3ccc(OC)cc3)on2)cc1	n	n	n	n	x	n
Cc1ccccc1NC(=O)C(C)O/N=C/c1cccc([N+](=O)[O-])c1 (configuration not stated)	93	n	n	n	x	95
Cn1c(=O)oc2cc(S(=O)(=O)N3CCCC(C(=O)NC4CCCc5ccccc54)C3)ccc21 (configuration not stated)	60.5	n	n	n	x	n
C=CCn1c(SC/C=C/c2ccccc2)nnc1-c1sc(N)nc1C	n	n	n	n	n	n
Cc1nc(N)nc(OCC(F)(F)C(F)F)c1Br	n	n	n	n	x	n
COc1ccc2cc(CN(CC3CCCO3)S(=O)(=O)c3ccccc3Cl)c(=O)[nH]c2c1 (configuration not stated)	99	n	n	n	x	58
Cc1ccc2c(c1)C(=O)CC1(CCC(C(C)(C)C)CC1)O2 (configuration not stated)	x	n	x	x	x	x
Cc1ccc(N(Cc2ccccc2F)S(C)(=O)=O)cc1C	73	n	n	n	x	98
SMILES	CYP2C9 inh	DAT uptake mod	CYP2C19 act	CYP2C9 activ	D1 mod	CYP2C19 inhib
C[C@@H](C(=O)Nc1ccc2ccccc2c1)[C@H]1C[C@]1(C)[C@H](NP(=O)(c1ccccc1)c1ccccc1)c1ccccc1	x	n	x	x	x	x
CCn1c(-c2ccc(N)cc2)nc2ccccc21	n	n	n	n	n	n
CCOc1cc(NC(=O)c2ccccc2[N+](=O)[O-])c(OCC)cc1NC(=O)CC(C)C	n	n	n	n	x	n
CCCCn1c(SCC(=O)OCC)nc2c1c(=O)[nH]c(=O)n2C	n	n	n	n	n	n
O=S1(=O)N=C2CCCN2C(c2ccc(F)cc2)N1 (configuration not stated)	n	n	n	n	n	n
O=C(Nc1ncc2c(n1)CC(c1ccco1)CC2=O)c1ccccc1 (configuration not stated)	n	n	n	n	n	n
CCN(c1ccccc1)S(=O)(=O)c1ccc(OCC(=O)Nc2cc(C)on2)cc1	66.6	n	n	n	x	n
O=C1CC(c2ccco2)Cc2nc(Nc3nc(-c4ccccc4)c4ccccc4n3)ncc21 (configuration not stated)	68.2	x	n	n	n	59.3
COc1ccc2c(c1)[nH]c1c(=O)n(CCCn3ccnc3)cnc12	64	n	n	n	x	n
O=C(N/N=C/c1ccc(F)cc1)c1cc(-c2ccco2)nc2ccccc12	n	x	n	n	x	n
O=C1c2oc3ccc(Cl)cc3c(=O)c2C(c2cccc(Br)c2)N1CCO (configuration not stated)	n	n	n	n	n	50.0
CCOC(=O)c1ccc(NS(=O)(=O)c2c(N)n(C)c(=O)n(C)c2=O)cc1	x	n	x	x	x	x
CCCOc1cc(C)c(Cl)cc1S(=O)(=O)N(CC)CC	x	n	x	x	x	x
CCN(C(=O)c1ccnc(C(C)(C)C)c1)c1ccccc1	n	n	n	n	x	60.6
COCCNC(=O)CN1C(=O)CC(C)(C)S(=O)(=O)c2ccccc21	n	n	n	n	n	n
COc1cccc(NC(=O)CN2CCN(c3ccccc3F)CC2)c1	67	n	n	n	n	62
COc1cccc(C(=O)NCCn2ccc3ccccc32)c1	n	n	n	n	n	79
CCOC(=O)C1=C(O)/C(=C/c2ccc(CNC(=O)C(=O)Nc3ccc(C)cc3)o2)N=C1C	90	n	n	n	x	66
Cc1cccc(C)c1OCC(O)Cn1ccnc1C (configuration not stated)	n	n	n	n	x	53
COc1ccc(C2N(c3ccc(Cl)cc3)C(=O)C3CCCN32)cc1 (configuration not stated)	n	n	n	n	n	52
O=C(Cn1c(NCCCO)nc2ccccc21)c1cccc(Br)c1	82	n	n	n	n	76
Fc1ccc(Br)cc1C1C=C(c2ccc(Br)cc2)Nc2ncnn21 (configuration not stated)	56	n	n	n	x	87

Screening results deposited in PubChem BioAssay by several laboratories.
